In PubChem BioAssay (EPA / NIEHS):
Active and inactive are the calls of the source. The calls were made as follows: active = hit-call score of the fitted dose curve at least 0.9, where 1 is the maximum; inactive = score below 0.9.

How the values were obtained:
[1] = CCTE_Shafer_MEA_dev_correlation_coefficient_mean: CCTE's Neural Network Formation Assay for Mean Correlation Coefficient, Shafer Lab (AID 2284093);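 as to AC50: well mean pairwise spike train correlation integrated as AUC over recording days 5 to 12; potency fitted for loss of correlation relative to DMSO vehicle wells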
In short: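 Read-out: well-mean correlation coefficient of spike trains between electrode pairs, collapsed over four recording days as trapezoidal area-under-the-curve. Developing rat cortical neuron networks grown on MEAs received test chemical continuously from plating.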

[2] = IUF_NPC1b_proliferation_BrdU_72hr: Leibniz Research Institute for Environmental Medicine (IUF) 72-hour Neural Progenitor Cell Bromodeoxyuridine (BrdU) Proliferation Assay (NPC1b) (AID 2284207)
In short: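 hNPC spheres (primary, GW 16-19 fetal cortex), single sphere/well, EGF+FGF medium; 72 h compound, no renewal; BrdU pulse last 16 h; luminescent ELISA; activity vs DMSO baseline; growth-factor withdrawal as positive control.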

[3] = IUF_NPC1a_proliferation_area_72hr: Leibniz Research Institute for Environmental Medicine (IUF) 72-hour Neural Progenitor Cell Proliferation Area Assay (NPC1a) (AID 2284208)
In short: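 hNPC spheres (human fetal cortex, GW 16-19), one per poly-Hema U-bottom well; EGF+FGF medium; dosed day 0, no re-dosing; 72 h, 37C, 5% CO2; phase-contrast sphere area; DMSO = baseline; minus-GF = positive ctrl.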

[4] = IUF_NPC1_viability_72hr: Viability Assessment at 72 hours in the Leibniz Research Institute for Environmental Medicine (IUF) Neural Progenitor Cell Proliferation Assay (NPC1) (AID 2284209)
In short: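 Each well receives one 0.3 mm progenitor sphere from fetal brain cortex; test chemical is added at plating and left three days. Viability comes from alamar blue fluorescence, multiplexed with LDH and BrdU readouts in the same well.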

[5] = CCTE_Mundy_HCI_Cortical_Synap_Neur_Matur_NeuriteSpotCountPerNeuriteLength: CCTE's Synaptogenesis and Neurite Maturation Assay in rat cortical cells for Neurite Spot Count per Neurite Length, Mundy Lab (AID 2284210)
Protocol: CCTE_Mundy_HCI_Cortical_Synap&Neurite_Matur is a multiplexed, cell-based-readout assay that uses rat primary cortical cells with measurements taken at 288.33 hours after chemical dosing in a microplate: 96-well plate.CCTE_Mundy_HCI_Cortical_Synap_Neur_Matur_NeuriteSpotCountPerNeuriteLength is one of eight components of the CCTE_Mundy_HCI_Cortical_Synap&Neurite_Matur assay. It measures synaptogenesis and neurite maturation related to number of neurite-associated synapses (synaptophysin puncta) per unit length of neurite using High Content Imaging of fluorescently labelled markers.[…] Using a type of morphology reporter, loss -of-signal activity can be used to understand developmental effects.
Cells are plated onto 96 well plates and allowed 2 hr for attachment to the substrate. At days in vitro (DIV) 5, Cytosine Arabinoside (AraC) is added to arrest glial cell growth. Chemicals are dosed and a media change is performed at DIV 7 of differentiation and is continued through DIV 12 when the experiment is terminated. Cells are fixed with 20% paraformaldehyde and Hoechst Dye. […] A Cellomics ArrayScan VTi HCS Reader is used for automated image acquisition and analysis of neurite outgrowth.

[6] = CCTE_Mundy_HCI_Cortical_Synap_Neur_Matur_BPCount: CCTE's Synaptogenesis and Neurite Maturation Assay in rat cortical cells for Branch Point Count, Mundy Lab (AID 2284211)
In short: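 Branch point number is quantified by automated imaging of fluorescently labelled neurites and synapses in rat primary cortical neurons exposed from DIV 7 to DIV 12. Activity is analysed relative to DMSO negative control.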

[7] = CCTE_Mundy_HCI_Cortical_NOG_NeuriteCount: CCTE's Neurite Outgrowth Assay in rat cortical cells for Neurite Count, Mundy Lab (AID 2284212);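 also: cells fixed about two days after chemical exposure began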
In short: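 Neurite number per cell from high-content imaging of betaIII-tubulin immunostaining, with Hoechst nuclear counterstain.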

[8] = CCTE_Mundy_HCI_Cortical_NOG_NeuriteLength: CCTE's Neurite Outgrowth Assay in rat cortical cells for Neurite Length, Mundy Lab (AID 2284213)
In short: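 Neurite length was read by high-content imaging of βIII-tubulin-labelled neurites in rat primary cortical cultures. Activity was fitted relative to DMSO.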

[9] = CCTE_Mundy_HCI_Cortical_Synap_Neur_Matur_NeuriteLength: CCTE's Synaptogenesis and Neurite Maturation Assay in rat cortical cells for Neurite Length, Mundy Lab (AID 2284214)
In short: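 Neurite length in rat primary cortical cultures is imaged after MAP2, synaptophysin and Hoechst staining. Dosing starts DIV 7, ending DIV 12; DMSO serves as negative control and baseline.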

[10] = CCTE_Mundy_HCI_Cortical_Synap_Neur_Matur_NeuriteSpotCountPerNeuron: CCTE's Synaptogenesis and Neurite Maturation Assay in rat cortical cells for Neurite Spot Count per Neuron Count, Mundy Lab (AID 2284215)
In short: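 Read-out: neurite-associated synaptophysin puncta per neuron, imaged by high-content analysis after MAP2, synaptophysin and Hoechst staining. Rat primary cortical cultures, dosed DIV 7 through DIV 12; DMSO served as baseline.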

SMILES	AC50 [1]	outcome [2]	outcome [3]	outcome [4]	outcome [5]	outcome [6]	outcome [7]	outcome [8]	outcome [9]	outcome [10]	outcome [1]	AC50 [6]	AC50 [9]
N#Cc1ccc(CC(=NNC(=O)Nc2ccc(OC(F)(F)F)cc2)c2cccc(C(F)(F)F)c2)cc1	2.8 µM (active)	inactive	inactive	inactive	inactive	inactive	inactive	inactive	inactive	inactive	–	–	–
c1ccc2c(c1)c1cccc3ccc4cccc2c4c31	–	–	–	–	–	–	–	–	–	–	inactive	–	–
CN(C)C(=N)N=C(N)N	–	inactive	inactive	inactive	inactive	–	inactive	inactive	–	inactive	inactive	18.1 µM (active)	18.1 µM (active)
